# MITF TRPM1 HTS – activators of MITF-driven TRPM1 promoter reporter, primary screen, cell-based, SK-MEL-5, luciferase, single point; activation, % at 12.5 µM; AID 588334, 2011; SK-MEL-5 TRPM1-promoter luciferase, 24 h; % of positive control, neutral wells = 0; 0.75% of 300,000 active;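 active = mean activation of at least 80% with every replicate also reaching 80%; inconclusive = mean reaches 80% but some replicate falls short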;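 note: 0% = neutral control wells and 100% = parthenolide positive control wells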
# Wnt act – Wnt/beta-catenin pathway activators, primary screen, cell-based, plate reader, single point | Wnt/beta-catenin reporter cell assay, activator | activation, % at 9.35 µM | 1.2% of 300,000 active; in the data active = activation above about 30%, passing the limit was not always enough; inconclusive = no clear call, values can overlap the other calls;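 note: 0% = neutral control wells and 100% = positive control wells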
# HSF1 inhib – HSF1 inhibitors in luciferase reporter cells, primary screen, cell-based, NIH3T3, luminescence | activity change, negative = inhibition, % at 7.5 µM (by protocol) | 0.77% of 300,000 active | NIH3T3-HGL HSE-luciferase, MG132-induced, luminescence 8 h; hits give low values;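 active = more than half of replicate wells show activity change below -50%, luminescence cut by over half; inconclusive = some wells, but at most half, below -50%; inactive = no replicate well below -50%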;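 note: luciferase reports HSF-1 transcriptional activity via heat shock element; 0% = median of DMSO wells and -100% = zero luminescence signal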
# HSF1 activator – HSF-1 activators, primary screen, NIH3T3-HGL cells, MG132 stress, luminescence, single point; NIH3T3-HGL HSF-1 luciferase reporter, 8 h; 100% = twice DMSO control signal; activation, % at 9 µM; 1.7% of 300,000 active;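 active = mean replicate activation of at least 50% with a set share of replicates each reaching 50%; inconclusive = only one of those two conditions met; inactive = mean below 50% and too few replicates reaching it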;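 note: 0% = median of the neutral control wells and 100% = twice that signal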
# esBAF inh – Bmi1 luciferase reporter increase in mESCs, primary screen, esBAF inhibitor project, mouse ES cells, Bmi1 luciferase knock-in, single point; reporter increase, % at 12.5 µM; 24 h; 100% = twice the neutral-well signal; 2% of 350,000 active; in the data active = activation above about 40%; inconclusive = no clear call, values can overlap the other calls;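 note: 0% = median of the plate's neutral control wells and 100% = double that signal; a rise in the Bmi1 reporter signal indicates esBAF inhibition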
# The depositor's hits bear a star; ? = inconclusive; . = no result given; ! = not active in a repeat. A selection: hits, their analogues and other compounds. The true share with any hit is near 3.9%.
SMILES,MITF TRPM1 HTS,Wnt act,HSF1 inhib,HSF1 activator,esBAF inh
Cc1ccc2cc(CN(CC3CCCO3)C(=O)Nc3ccccc3F)c3nnnn3c2c1 (stereo unspecified),29,2,.,.,45*
CC(=O)Nc1ccc(N=Nc2ccc(O)cc2)cc1,44,24,31,57*,.
CC(C)(C)[S@](=O)N1Cc2cc(C(=O)NCc3ccccc3F)nc(-c3cccc(-c4cccnc4)c3)c2[C@@H]1CCO,.,.,.,.,3
O=C(C[C@@H]1CC[C@H]2[C@@H](COC[C@H](O)CN2C(=O)C2CC2)O1)NCc1ccncc1,.,.,.,.,-2
COCCNC(=O)C[C@H]1CC[C@@H]2[C@@H](COc3ccc(NC(=O)COC)cc3C(=O)N2C)O1,.,.,.,.,-2
O=C(CSc1ncn(-c2ccccc2)n1)c1cccs1,90*,?,29,?,64*
CN1CCc2c(sc(/N=C/c3cc(Cl)ccc3O)c2C#N)C1,37,20,-52*,-60,.
CC(C)NC(=O)N(C)C[C@H]1Oc2ncc(C3=CCCCC3)cc2C(=O)N([C@H](C)CO)C[C@H]1C,.,.,.,.,-3
CCOc1ccc2nc(SCc3ccccc3C#N)sc2c1,?,.,68,115*,61*
COC(=O)c1ccc(COc2ccc(C)cc2[N+](=O)[O-])o1,.,36*,25,?,.
Cc1cc(C(=O)CN2C(=O)NC3(CCCCC3)C2=O)c(C)n1Cc1ccc2c(c1)OCO2,32,.,30,28,51*
Cc1ccc(S(=O)(=O)Nc2ccc3c(c2)C(=O)N([C@@H](C)CO)C[C@H](C)[C@@H](CN(C)C(=O)NC(C)C)O3)cc1,.,.,.,.,0
Cc1ccc(S(=O)(=O)c2ccc([N+](=O)[O-])cn2)cc1,-88,-12,-84*,-88,23
O=C(Oc1ccc(/C=N/NC(=O)c2ccccc2O)cc1)c1ccccc1,5,.,7,12,30
Cc1nnc2sc(-c3ccc(N(C)C)cc3)nn2c1=O,109*,24,16,20,-11
CCCC#Cc1ccc2c(c1)O[C@H](CN(C)C(=O)C1CCC1)[C@H](C)CN([C@H](C)CO)S2(=O)=O,.,.,.,.,0
CC(=O)Nc1ccc(S(=O)(=O)Nc2cccc3cccnc23)cc1,-5,0,-5,13,4
O=C(O)c1cc(N/N=C/c2ccc(-c3ccccc3)cc2)ccc1Cl,8,48*,-12,-4,?
O=C(CN1C(=O)CCC1=O)Nc1nc(-c2nc3ccccc3s2)cs1,92*,10,33,45,40
Cc1ccc(-n2c(C(C)C)nc3oc4ccccc4c(=O)c3c2=O)cc1,44,65*,12,41,.
O=c1c2ccccc2[nH]c(=S)n1CCC1=CCCCC1,19,11,36,73*,.
CCC1CCCCN1CCCNC(=O)c1ccc2nc(N3CCCCC3)sc2c1 (stereo unspecified),?,-1,-24,-27,?
CC(C)(C)N1C(=O)c2ccc(C(=O)Nc3nccs3)cc2C1=O,140*,.,21,37,54*
CCC(=O)N(C)C[C@H]1[C@H](c2ccccc2)[C@@H](CO)N1C(=O)Cc1ccncc1,.,.,.,.,2
COCC1CCCN(C(=O)c2ccc3nc(Cc4cccc(Cl)c4)oc3c2)C1 (stereo unspecified),57,24,23,35,70*
SMILES,MITF TRPM1 HTS,Wnt act,HSF1 inhib,HSF1 activator,esBAF inh
O=C(C[C@@H]1C=C[C@@H](NC(=O)NC2CCCCC2)[C@H](CO)O1)NCc1ccc(F)cc1,.,.,.,.,0
CC(=O)OCCCN1c2ccccc2Nc2nnc(-c3ccccc3)cc21,98*,.,32,?,?
COC(=O)C[C@@H]1C[C@H]2c3cc(NS(=O)(=O)c4ccccc4)ccc3O[C@H]2[C@H](CO)O1,.,.,.,.,2
CC(C)c1cc(C(=O)NCCc2ccccc2)no1,65,39*,15,12,24
CCNC(=O)[C@@H]1[C@@H](CO)[C@@H]2Cn3c(ccc(-c4ccc(F)cc4)c3=O)[C@@H]2N1Cc1ccccc1F,.,.,.,.,10
CC1Cc2ccccc2N1C(=O)COC(=O)c1cccc(Br)c1 (stereo unspecified),-2,26,.,.,-2
COc1ccc(S(=O)(=O)Nc2ccc3c(c2)C(=O)N([C@@H](C)CO)C[C@@H](C)[C@H](CN(C)C(=O)Nc2ccccc2)OCCCC[C@@H](C)O3)cc1,.,.,.,.,-2
COc1cccc2[nH]c3c(N4CCc5ccccc5C4)ncnc3c12,.,.,43,60*,.
COc1cc2cc3c(N)c(C(=O)NCc4ccco4)sc3nc2cc1OC,.,11,22,30,?
CCCc1nc2oc3ccccc3c(=O)c2c(=O)n1-c1ccccc1,.,15,14,42,.
COC(=O)c1ccc(NC(=O)CCc2c(C)nc3ncnn3c2C)cc1,-7,-1,-2,-3,-1
COc1ccc(S(=O)(=O)Nc2ccc3c(c2)C(=O)N(C)C[C@@H](OC)[C@@H](C)CN[C@H](C)CO3)cc1,.,.,.,.,-4
Cc1c(NC(=O)C(C)N2C(=O)C3CCCCC3C2=O)c(=O)n(-c2ccccc2)n1C (stereo unspecified),4,1,-4,-4,.
CCn1c(SCC(=O)N2CCOCC2)nc2sc3c(c2c1=O)CCCC3,-5,.,4,-16,-8
COc1ccc2[nH]c(O)c(N=NC(=O)c3ccc(NS(=O)(=O)c4cccs4)cc3)c2c1,41,19,.,.,44*
CC(C)c1ccc(NC(=O)CNC(=O)Cn2ccc3ccccc3c2=O)cc1,-13,0,-8,-7,-13
CC(=O)Nc1cccc(-c2csc(C(O)c3ccccc3)n2)c1 (stereo unspecified),.,-1,.,.,49*
CC(C)C(=O)Nc1nc(-c2ccccc2)ns1,135*,-5,23,44,56*
COc1ccc(NC(=O)N(C)C[C@H]2OCCCC[C@H](C)Oc3ccc(NC(=O)C4CCCCC4)cc3C(=O)N([C@H](C)CO)C[C@@H]2C)cc1,.,.,.,.,13
CCc1ccc(/C(C)=N\Nc2ccc([N+](=O)[O-])cc2)cc1,.,.,11,45,44*
N#CCn1c2ccccc2c2nc3ccccc3nc21,9,10,16,17,.
O=C(O)C[C@H]1C[C@H]2c3cc(NC(=O)Nc4ccccc4)ccc3O[C@H]2[C@@H](CO)O1,.,.,.,.,-2
O=C(Nc1nc2c(s1)CCCC2)c1ccc(N2C(=O)CCC2=O)cc1,37,-1,12,34,44*
O=C(Nc1nccs1)c1ccc(COc2ccc(Cl)cc2)o1,17,.,37,56*,.
COc1ccc(C2Nc3ccccc3C(=O)N2Cc2ccco2)cc1CN1C(=O)c2ccccc2C1=O (stereo unspecified),-1,-16,6,63*!,5
COC(=O)C1=C(C)Nc2c(c(=O)n(C)c(=O)n2C)C1c1cccc(O)c1 (stereo unspecified),14,2,-57*,-67,-8
CC(C)(C)c1ccc(C(=O)N/N=C/c2cccc(Cl)c2)cc1,.,?,10,0,54*
CCCNC(=O)N1[C@H](C#N)[C@H](c2ccc(C#Cc3ccc(F)cc3)cc2)[C@H]1CO,.,.,.,.,-56
COc1ccc(C(=O)Nc2sc(C)c(C)c2CN2CC(C)OC(C)C2)cc1 (stereo unspecified),10,9,1,9,72*

# Assay outcomes deposited in PubChem BioAssay by Broad Institute.
